PubChem BioAssay AID1852 (Sanford-Burnham Center for Chemical Genomics, 2009)
The campaign covered roughly 2,500 compounds. About 1,100 (44%) were called active.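 The calls were made as follows: active = inhibition above 50% at 4 µM in the single-point screen; inactive = inhibition of 50% or less.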 The set was probably picked from earlier hits. The list shows a part of the results.

Test: TNF-a-driven NF-kB reporter inhibitors, primary screen, selectivity assay for NOD1/NOD2 signaling inhibitor project, cell-based, HEK293T NF-kB-Luc, luminescence (AID 1852)
Conditions: TNF-a induced, 14 h, at 4 µM, active compounds read high

Structure (SMILES) | inhibition
Cc1cccc(NC(=O)/C=C/c2ccc([N+](=O)[O-])s2)c1 | 57.7% (active)
COc1ccc(C(=O)c2c(C(F)(F)F)oc3c2C(=O)c2ccccc2C3=O)cc1 | 100% (active)
CCOC(=O)c1sc2nc(CSc3ccccc3)[nH]c(=O)c2c1C | -7.9% (inactive)
Cc1cc([N+](=O)[O-])ccc1-c1ccc(/C=N/NC(=O)c2ccc(Br)o2)o1 | -0.2% (inactive)
Cc1ccc(OCc2nnc(SC3CCc4ccccc4C3=O)n2C)cc1 (stereo unspecified) | 17.5% (inactive)
NC(=S)N=Nc1c(O)n(Cc2ccc(Br)cc2)c2ccccc12 | -15.1% (inactive)
CC(=O)c1ccc(N2CCN(S(=O)(=O)c3ccc4c(c3)CC(C)N4C(=O)C3CC3)CC2)cc1 (stereo unspecified) | 23.2% (inactive)
Cc1cc(C(=O)CSc2nc3ccccc3c(=O)n2C)c(C)n1CC1CCCO1 (stereo unspecified) | 65.9% (active)
Oc1ccc2ccccc2c1N=Nc1ccccn1 | 95.8% (active)
Nc1nccc(-c2ccc(-n3cnc4ccccc43)cc2)n1 | 67% (active)
Cc1ccc(S(=O)(=O)N2CCN(CCC#N)CC2)cc1 | 44.4% (inactive)
Cn1c(N2CCN(c3ccccn3)CC2)nc2c1c(=O)n(Cc1ccc(Cl)cc1)c(=O)n2C | 17.7% (inactive)
CC(=O)Nc1nc(C)c(-c2csc(Nc3cccc([N+](=O)[O-])c3)n2)s1 | 24.8% (inactive)
CC(C)C[C@H](NC(=O)c1nc[nH]c1C(=O)N(C)Cc1ccccc1)C(=O)OC(C)(C)C | 26.1% (inactive)
CCC(=O)NC(c1ccc(C)cc1)c1cc([N+](=O)[O-])c2cccnc2c1O (stereo unspecified) | 84.6% (active)
S=C(NCCc1ccc(Cl)cc1)Nc1ccc(Cl)cc1Cl | -10.9% (inactive)
Cn1nccc1C(=O)N/N=C/c1c(O)ccc2ccccc12 | 66.6% (active)
Cc1cc(NC(=S)NC(=O)/C=C/c2ccc(S(=O)(=O)N3CCOCC3)cc2)ccc1Br | -18.3% (inactive)
Cc1nc(C)c(-c2ccc(SCC(=O)Nc3cccc(Cl)c3)nn2)s1 | 35% (inactive)
O=C(c1ccccc1)c1ccc2nc(-c3ccc(NC(=O)c4ccccc4Br)cc3)[nH]c2c1 | 11.7% (inactive)
O=C(Nc1nnc(-c2ccccc2)o1)c1ccc(Cl)cc1 | 104% (active)
Cc1ccc(CC(=O)Nc2ccncc2)cc1 | 38.6% (inactive)

Structure (SMILES) | inhibition
O=C(CCl)N1N=C(c2ccco2)CC1c1ccco1 (stereo unspecified) | 58.9% (active)
COc1cccc(-n2c(CN3CCN(c4ccccc4)CC3)nc3ccc([N+](=O)[O-])cc3c2=O)c1 | -0.2% (inactive)
COc1ccc(/C=C/C(=O)c2c(C)cc(C)[nH]c2=O)c2ccccc12 | 20.8% (inactive)
COc1ccc(CNC(=O)c2c(C)oc3c2C(=O)c2ccccc2C3=O)cc1 | 100% (active)
Oc1cccc(/C=N/Nc2ccc(Cl)nn2)c1O | -18% (inactive)
Cc1ccc(-c2ccc(=O)n(Cc3ccc(F)cc3)n2)cc1 | -22.8% (inactive)
C=CCSc1nsc(NC(=O)Nc2cccc(C(C)=O)c2)n1 | 85.2% (active)
COc1cccc(N2CCN(c3ncnc4c3[nH]c3ccccc34)CC2C)c1 (stereo unspecified) | 106% (active)
Cc1ccc(Nc2nnc(-c3ccncc3)s2)c(Br)c1 | 48% (inactive)
CC1CN(C(=O)/C=C/c2ccc([N+](=O)[O-])s2)CC(C)O1 (stereo unspecified) | 41% (inactive)
Cc1ccc(-c2nc(NC(=O)c3nn(C)cc3[N+](=O)[O-])sc2C)cc1C | 33.4% (inactive)
CCn1ccnc1CN1CCCC(C(=O)c2ccc3cc(OC)ccc3c2)C1 (stereo unspecified) | 39.3% (inactive)
COc1cccc(CN(C)C(=O)CNC(=O)c2ccc(-c3ccccc3)cc2)c1OC | 57% (active)
CCOc1ccc(-c2csc3ncn(-c4ccc(OC)cc4)c(=O)c23)cc1 | 44% (inactive)
CC(=O)O[C@]1(C(C)=O)CC[C@H]2[C@@H]3C=CC4=CC(=O)C=C[C@]4(C)[C@H]3CC[C@@]21C | 32.7% (inactive)
CCOC(=O)CC1CCCCN1C(=O)c1cc(COc2cccc3cnccc23)on1 (stereo unspecified) | 60.8% (active)
CCC(=O)Nc1ccc(C(=O)Cn2ncc(Cl)c(Cl)c2=O)cc1 | 56.5% (active)
O=C(Nc1nc2ccccc2[nH]1)c1cc(F)cc(F)c1 | 80.3% (active)
COc1cccc(/C=N/NC(=O)c2cc3c(OC)ccc(OC)c3[nH]2)c1O | 48.6% (inactive)
COc1cc(CNc2ccc3[nH]c(=O)[nH]c3c2)ccc1OCc1ccccc1Cl | 31.1% (inactive)
C/C(=N\Nc1nc2ccccc2[nH]1)c1ccccn1 | 101% (active)
COC(CN(C(=O)CCl)C(C(=O)NC1CCCC(C)C1C)c1ccc(C)cc1)OC (stereo unspecified) | 15.4% (inactive)

Structure (SMILES) | inhibition
Cc1cc(C(=O)NC2CCCc3c2cnn3-c2ccc(C(C)(C)C)cc2)nn1C (stereo unspecified) | 68.8% (active)
COc1ccc(-c2cc(C(F)(F)F)nc(S(=O)(=O)CCCC(=O)Nc3cccc(O)c3)n2)cc1OC | 81.5% (active)
O=C(CCl)Nc1ccc(Sc2ccc(NC(=O)CCl)cc2)cc1 | 81.3% (active)
CC1CCN(c2ccc(-c3cccc(NC(=O)C(F)(F)F)c3)nn2)CC1 | -170% (inactive)
COc1ccc(C2(c3ccc(OC)cc3)NC(=O)N(CC(=O)Nc3ccc(C(N)=O)cc3)C2=O)cc1 | 59.3% (active)
CC(=O)N(c1ccccc1Cl)S(=O)(=O)c1ccc(Cl)cc1 | 9.8% (inactive)
COc1cc(C(=O)Nc2scc(-c3ccc(Br)cc3)c2C(=O)O)cc(OC)c1OC | 21.5% (inactive)
Fc1cccc(NC(=S)NNc2c3ccccc3nc3ccccc23)c1 | 20.7% (inactive)
Cc1cc(C(=O)CSc2nnc(-c3ccco3)o2)c(C)n1-c1ccc2c(c1)OCCO2 | 10.1% (inactive)
COc1cccc(OCc2cc(C(=O)NCc3cnc4ccccn34)no2)c1 | 4.4% (inactive)
O=C(N/N=C/c1ccc([N+](=O)[O-])s1)c1ccncc1 | 45.8% (inactive)
Nc1ccc(S(=O)(=O)Nc2nccc(/C=C/c3cccc(Br)c3)n2)cc1 | 36.8% (inactive)
O=C(CSc1nnc2ccc3ccccc3n12)N1CCOCC1 | -57.3% (inactive)
CCC(C)N(CC(=O)Nc1cccc(C)c1C)C(=O)CCl (stereo unspecified) | 85.8% (active)
Cc1ccc(C)c(N2CCN(C(=O)CCS(=O)(=O)c3ccc4c(c3)NC(=O)CO4)CC2)c1 | 28.3% (inactive)
CCCOC(=O)c1[nH]c2c(c1C)C(=O)CC(c1cc(OC)c(OC)c(OC)c1)C2 (stereo unspecified) | 40.2% (inactive)
Cc1ccc(S(=O)(=O)/N=C2/C=C(Sc3ncn[nH]3)C(=O)c3ccccc32)c(C)c1 | 100% (active)
O=C(N/N=C\c1c(O)ccc2ccccc12)c1cncc(Br)c1 | 54.9% (active)
CC(C)(C)C(=O)Cn1ncc(Cl)c(Cl)c1=O | 10.7% (inactive)
Cc1nn(-c2cccc(Cl)c2)c2nc(C(F)(F)F)[nH]c(=O)c12 | 58.8% (active)
C/C(=N\NC(=O)c1ccccc1F)c1ccccn1 | 49.5% (inactive)
Cc1ccc(-c2onc3ccc(C(=O)/C=C/N(C)C)cc23)cc1 | 14.5% (inactive)
